# Most compounds without a hit are left out; they make up all but 2% or so of the library.
# KDM4E inh: qHTS Assay for Inhibitors of Human Jumonji Domain Containing 2E (JMJD2E); Lysine-specific demethylase 4E (Homo sapiens), B2RXH2; JMJD2E catalytic domain, FDH-coupled NADH fluorescence (FDH is formaldehyde dehydrogenase); Potency, µM (titrated, usually from 57.1 µM), for inactives: at the top dose activity change, negative = inhibition, hits mostly inhibitors; actives 1.6% (n = 230,000); AID 2147, 2009; active means well fitted inhibition curve with a large enough effect, not every such curve was filed as active; inconclusive means small, poorly fitted or top-dose-only effect, or another doubt; inactive means no such curve, though single readings can be large or run the other way;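 further: potency means the concentration at half of the fitted maximal effect; 0% = wells with enzyme and -100% = buffer wells without enzyme; nearly all actives have a fitted effect of over 50% in size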
# TR SRC2 fluor cs: Total Fluorescence Counterscreen for Inhibitors of the Interaction of Thyroid Hormone Receptor and Steroid Receptor Coregulator 2; actives 0.29% (n = 280,000); AID 1479, 2009; TRb/SRC2 Texas Red total fluorescence interference; Potency, µM (series often up to 106 µM), for inactives: top-dose fluorescence change, negative = quenching; active means well fitted curve in either direction with a large enough effect; inconclusive means small, poorly fitted or top-dose-only effect; further: potency means the concentration at half of the fitted maximal effect; on the % scale 0 is the no-effect control and ±100 the full control effect
#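 Human TRβ ligand-binding domain (0.6 uM) and Texas Red SRC2 peptide (20 nM) in Tris buffer with 1 uM T3 and 5% DMSO were incubated with pinned compound for 5 hr at ambient temperature. Total fluorescence was computed as S + 2P (555/632 nm).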
# FBPA coupling cs: qHTS Assay for Inhibitors of Fructose-1,6-bisphosphate Aldolase from Giardia Lamblia: Coupling assay counterscreen. coupling enzyme system counterscreen, AmpLite Red fluorescence. activity change, negative = inhibition, % at 58.2 µM, hits read low. actives 0.67% (n = 290,000); in the data active means activity change below about -30%; further: on the % scale 0 is the no-effect control and ±100 the full control effect
#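 First, compound is pin-transferred into glyceraldehyde-3-phosphate coupling-enzyme reagent at 57.5 uM final and held 10 min at RT. Next, substrate, coupling system and AmpLite Red are added. After 20 min RT, fluorescence (525/598 nm) is read.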
# HTT cytoprotect: qHTS Multiplex Assay to Identify Dual Action Probes in a Cell Model of Huntington: Cytoprotection (ATP); PC12 HTT-Q103 induced, cytoprotection, ATP luminescence, 40 h; Potency, µM (series often up to 56.4 µM), without a hit: cytoprotection (ATP increase), most hits filed as activators; actives 0.14% (n = 230,000); AID 1471, 2008; further: potency means the concentration at half of the fitted maximal effect; % of control where 0% means no effect; nearly all actives have a fitted effect of over 45% in size
#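 Cells were plated at 1500 per well in phenol red-free DMEM with 5% equine and 5% calf serum. Tebufenozide (100 nM final) and compounds were added, then ATPlite reagent, and luminescence was read.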
# TRb-SRC2 inh: qHTS for Inhibitors of the Interaction of Thyroid Hormone Receptor and Steroid Receptor Coregulator 2; Thyroid hormone receptor beta (Homo sapiens), P10828; TRbeta-SRC2 peptide binding, fluorescence polarization; receptor liganded with 1 µM T3; Potency, µM (top dose mostly 106 µM), without a hit: at the top dose activity change, negative = inhibition, usual class: inhibitors; actives 0.065% (n = 280,000); AID 1469, 2008;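 further: potency means the concentration at half of the fitted maximal effect; plate controls were bound peptide for no effect and peptide without receptor for full effect; nearly all actives have a fitted effect of over 50% in size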
# Target sequence (P10828 whole entry, looked up): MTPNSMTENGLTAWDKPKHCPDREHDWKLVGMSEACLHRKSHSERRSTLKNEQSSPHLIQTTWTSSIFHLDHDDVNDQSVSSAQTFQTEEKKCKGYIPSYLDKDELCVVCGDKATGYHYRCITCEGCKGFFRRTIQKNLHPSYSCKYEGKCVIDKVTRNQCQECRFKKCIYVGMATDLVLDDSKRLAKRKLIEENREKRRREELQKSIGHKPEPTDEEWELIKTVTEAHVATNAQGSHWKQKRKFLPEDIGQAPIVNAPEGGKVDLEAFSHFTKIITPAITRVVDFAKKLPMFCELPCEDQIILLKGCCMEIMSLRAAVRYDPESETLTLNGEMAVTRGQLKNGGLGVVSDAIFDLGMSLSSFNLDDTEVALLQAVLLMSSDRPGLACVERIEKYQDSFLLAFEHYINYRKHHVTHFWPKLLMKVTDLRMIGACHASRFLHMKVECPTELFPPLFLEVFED
#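 Quantitative HTS by FP: 0.6 uM TRb LBD, 20 nM labeled SRC2 20-mer, 1 uM T3, 5% DMSO; 5 hr ambient incubation; % activity per concentration and potencies from concentration series.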
# HttQ103 aggreg: qHTS Multiplex Assay to Identify Dual Action Probes in a Cell Model of Huntington: Aggregate Formation (GFP); PC12 HttQ103-GFP aggregates, Acumen cytometry, 40 h; Potency, µM (top dose mostly 46.1 µM), inactives show top-dose activity change, negative = inhibition, actives largely listed as inhibitors; actives 1.1% (n = 220,000); further: potency means the concentration at half of the fitted maximal effect; on the % scale 0 is the no-effect control and ±100 the full control effect; nearly all actives have a fitted effect of over 60% in size
#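 Compounds (qHTS titration) were added to PC12 cells expressing an ecdysone-driven HTT exon 1 Q103–GFP fusion after induction with 100 nM tebufenozide. Aggregate formation was measured as GFP objects in cell lysates.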
# * hit, by the source's call; ? = inconclusive; / = no result given; ! = not active in a repeat; [ ] = another dose, or the depositor's remark. Unless noted, the call rests on the fitted dose curve; in most records, active means well fitted curve in the direction sought with a large enough effect; inconclusive means small, poorly fitted or top-dose-only effect, or another doubt; inactive means no such curve, though single readings can be large; an effect the other way counts as inactive or inconclusive.
SMILES,KDM4E inh,TR SRC2 fluor cs,FBPA coupling cs,HTT cytoprotect,TRb-SRC2 inh,HttQ103 aggreg
CCOc1ccc(Cl)cc1/C=N/NC(=O)c1ccccc1,-3%,-7%,0,/,-6%,-2%
Cn1cc(C2=C(c3ccc(Cl)cc3Cl)C(=O)NC2=O)c2ccccc21,2%,-3%,-10,32µM*!,7%,/
COc1ccc2[nH]c3c(N4CCN(Cc5ccc6c(c5)OCO6)CC4)ncnc3c2c1,?,-4%,0,-47%,-10%,13µM*
N#CC(C#N)=Cc1ccc(OC(=O)c2ccccn2)cc1,18µM*,1%,1,-21%[10 µM],10%,18%
COc1cc(OC)c(C2CC(=O)N3CN(c4ccc(C)cc4)CSC3=C2C#N)cc1OC (centres undefined),?,1%,-31*,-34%[0.074 µM],3%,10%
CCOc1ccc(NC(c2ccc(Cl)cc2)c2nnc(-c3cccc(F)c3)o2)cc1 (centres undefined),/,0%,/,/,-1%,/
CCOC(=O)c1ccc(NC(=O)c2c(NCc3cccs3)sc3c2CCCCC3)cc1,/,?,/,/,-14%,/
N#C/C(=C/c1ccc(F)cc1)S(=O)(=O)c1ccccc1,-10%,-2%,-9,-17%[10 µM],6%,-3%[9.22 µM]
CCn1c(SCC(=O)c2ccc3c(c2)Cc2ccccc2-3)nnc1-c1ccc(N)cc1,-6%,-2%,/,3%,-3%,-4%
Cc1ccc(C(=O)NC2=NC(c3ccc(C)cc3)CC(=O)N2)cc1 (centres undefined),/,251µM*[quencher],/,/,-24%,/
COc1c(C2=CC(=O)N(C)C2=O)c2c(n1C)C(=O)c1ccccc1C2=O,-16%,-1%,-35*,14µM*,12%,/
COc1ccc(NC(=S)N(CCC(C)C)C2CCN(C(C)C)CC2)cc1Cl,/,/,-47*,/,/,/
CCN(CC)c1ccc(N=Cc2c(C)[nH]c3ccccc23)cc1,0.79µM*,?,-18,/,?,11µM*
CCCCCCCN(C(=O)CCl)c1cccc(C)c1,2%,1%,4,-18%[10 µM],-3%,-3%
CCOC(=O)CN(Cc1ccccc1)C(C(=O)NC1CCCCC1)c1ccccc1 (centres undefined),/,-2%,/,/,5%,/
Cc1ccccc1-n1c(SCC(=O)Nc2ccc(Cl)cc2Cl)nc(O)cc1=O,/,-2%,/,/,0%,/
CN1/C(=N\O)c2cccc3cccc1c23,?,0%,-47*,-24%,-27%,?
CCOC(=O)c1sc2nc(NC(=O)C(C)(C)C)sc2c1C,?,-6%,-1,-78%,6%,35µM*
Cc1cc2c(N)cccc2nn1,?,-1%,-37*,-10%,3%,16%
COc1ccccc1OCC(=O)OC/C(O)=C(\C#N)c1nc2ccccc2[nH]1,1%,2.5µM*[quencher],-24,-16%[10 µM],?,7%
Cc1csc2nc(-c3cccc(NC(=O)c4ccc(S(N)(=O)=O)cc4)c3)cn12,/,-1%,/,/,-1%,/
Cc1ccc(N2C(=O)CC(Sc3ncn[nH]3)C2=O)cc1C (centres undefined),1.3µM*,4%,2,-21%,-3%,-6%
CCCOc1ccc(/C=C/c2[nH]c(=O)[nH]c(=O)c2[N+](=O)[O-])cc1OCC,0%,1%,14,0%[10 µM],6%,2%[9.22 µM]
COc1ccc(N2CCN(C(=O)c3ccc(NS(=O)(=O)c4ccc(F)c(F)c4)cc3)CC2)cc1,-8%,-1%,3,-13%[10 µM],-25%,10µM*
Fc1ccc(-c2nnc(CN3CCC(c4nc5ccccc5s4)CC3)o2)cc1,-19%,-4%,3,-20%,-4%,11µM*
CCCCCCCCCCCCCCCC[N+](C)(C)CC,/,1%,/,-98%,9%,14µM*

# Assay outcomes as filed in PubChem.
